This passage reports binding signal results from paper PMC10668032, “Altered binding affinity of SIX1-Q177R correlates with enhanced WNT5A and WNT pathway effector expression in Wilms tumor”.

Over roughly 33,000 sequences, “e-score” has its median near -0.05; the highest 2% begin near 0.38. The full list was thinned out, with the highest values kept by preference.

This experiment has as its target T1, SIX1-Q177R homeodomain (human, UniProt Q15475 108-198, Q177R).
T1 sequence: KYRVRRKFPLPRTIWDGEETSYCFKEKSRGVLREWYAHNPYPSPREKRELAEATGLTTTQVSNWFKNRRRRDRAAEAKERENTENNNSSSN
Nature of the experiment: universal protein binding microarray; Universal all-10-mer PBM (8x60K, AMADID 030236), 300 nM GST-tagged protein, Alexa Fluor 488 anti-GST; buffer, salt, pH and temperature not stated (as in Berger); high values mean tight binding. The conditions noted are these: protein: ivt; tags: N-terminal GST; dsDNA, one strand shown. In short, it runs like this:
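Duplicate protein binding microarrays (universal 'all 10-mer', 8×60K format) were incubated with GST-tagged homeodomains at 300 nM final concentration. Binding was quantified as 8-mer E-scores with the Universal PBM Analysis Suite.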
Turning to CACTAACA, the binding signal was 0.284 ± 0.0307 E-score.

Regarding ACACTCAA, the binding signal was 0.39 ± 0.0152 E-score.

Consider ACGCTACA, for which the binding signal was 0.161 ± 0.0151 E-score.

As to GGATACAC, the binding signal turned out to be 0.424 ± 0.00693 E-score.

Regarding AGTCGGGG, the binding signal was 0.158 ± 0.0158 E-score.

CTCAGCAC: the binding signal was found to be 0.185 ± 0.0185 E-score.

For ATAGACAC, the binding signal is 0.428 ± 0.0191 E-score.

Turning to TCAGAACA, the binding signal amounted to 0.228 ± 0.00667 E-score.

For CCGTTGAC, the binding signal stood at 0.16 ± 0.0161 E-score.

With ACCGTTGG, the binding signal is 0.2165 ± 0.000431 E-score.

Consider TGTCGACA, for which the binding signal came to 0.25 ± 0.0489 E-score.

For AATAGCAC, the binding signal was 0.202 ± 0.00634 E-score.

In the case of ACTCCATG, the binding signal stood at 0.212 ± 0.0247 E-score.

With AATAGGGG, the binding signal was 0.171 ± 0.0238 E-score.

Consider AAGTGTCT, for which the binding signal amounted to 0.346 ± 0.0141 E-score.

For CGGGTATA, the binding signal was 0.21 ± 0.00983 E-score.

Consider GGGGTCAA, for which the binding signal is 0.253 ± 0.0228 E-score.

For the sequence ACCCGGAC, the binding signal was 0.171 ± 0.0263 E-score.

For AACACTAA, the binding signal stood at 0.336 ± 0.0111 E-score.

With GGTGCATA, the binding signal is 0.195 ± 0.0199 E-score.

As for CCCCCGTA, the binding signal turned out to be 0.155 ± 0.0244 E-score.

For the sequence GGTGCACC, the binding signal was 0.353 ± 0.00627 E-score.

With CGGGGTGC, the binding signal was determined as 0.219 ± 0.0401 E-score.

For CGAGTCGA, the binding signal turned out to be 0.151 ± 0.006 E-score.

CAGTGTTC: the binding signal amounted to 0.355 ± 0.0115 E-score.

As for ACCCGGGC, the binding signal came to 0.199 ± 0.0334 E-score.

As for CGGGTACG, the binding signal stood at 0.182 ± 0.00752 E-score.

For the sequence TCGTGTAA, the binding signal stood at 0.434 ± 0.0291 E-score.

On to CGATCACG, for which the binding signal stood at 0.173 ± 0.0459 E-score.

In the case of AGTAGGTG, the binding signal came out at 0.279 ± 0.025 E-score.

On to CACCCAGA, for which the binding signal stood at 0.189 ± 0.0293 E-score.

As to ACACCAAA, the binding signal was determined as 0.4659 ± 0.00317 E-score.

On to AGTGTAGC, for which the binding signal stood at 0.3944 ± 0.000672 E-score.

Turning to CTAAGACA, the binding signal was 0.2225 ± 0.00145 E-score.

On to CGATACCA, for which the binding signal came to 0.321 ± 0.00519 E-score.

For GGTCGAAC, the binding signal is 0.22817 ± 0.00017 E-score.

For the sequence CCCAAACG, the binding signal worked out at 0.169 ± 0.00462 E-score.

As for CTACACAC, the binding signal was 0.297 ± 0.0318 E-score.

Turning to ACCCGGGG, the binding signal is 0.297 ± 0.0213 E-score.

Turning to AACCCACC, the binding signal worked out at 0.194 ± 0.0122 E-score.

As to CCCTAAGA, the binding signal came out at 0.276 ± 0.0324 E-score.

For GTGTATCA, the binding signal was 0.392 ± 0.0104 E-score.

For CCATGGGA, the binding signal worked out at 0.153 ± 0.052 E-score.

For ATATATAC, the binding signal worked out at 0.154 ± 0.00578 E-score.

Regarding GACGCCGA, the binding signal is 0.174 ± 0.0331 E-score.

As to AGGGTACA, the binding signal amounted to 0.237 ± 0.00699 E-score.

Consider GATACTCA, for which the binding signal worked out at 0.16 ± 0.00991 E-score.

Regarding AGGGGTAT, the binding signal was 0.3 ± 0.0125 E-score.

In the case of AGGACACA, the binding signal came to 0.224 ± 0.0724 E-score.

In the case of CCACTCCA, the binding signal came out at 0.152 ± 0.00234 E-score.

Turning to AACTCCGG, the binding signal turned out to be 0.161 ± 0.0108 E-score.

With AGGATACT, the binding signal came to 0.167 ± 0.0416 E-score.

Consider GGAAACAC, for which the binding signal was 0.374 ± 0.004 E-score.

In the case of AGGATCCC, the binding signal was determined as 0.155 ± 0.0155 E-score.

Regarding GGAGTCAA, the binding signal worked out at 0.2 ± 0.0177 E-score.

ACACCTCA: the binding signal came to 0.452 ± 0.0073 E-score.

With CAGTGCAC, the binding signal was 0.183 ± 0.0019 E-score.

Take CAGACACG: the binding signal was found to be 0.353 ± 0.0179 E-score.

For CTCCCGGC, the binding signal amounted to 0.152 ± 0.0261 E-score.

Take CGGGATCA: the binding signal worked out at 0.269 ± 0.00773 E-score.

On to TGTACGAA, for which the binding signal worked out at 0.157 ± 0.0609 E-score.

For GGGTACTA, the binding signal amounted to 0.224 ± 0.00292 E-score.

For the sequence ATCCGAGG, the binding signal came out at 0.1653 ± 0.000757 E-score.

Take GCGTACAC: the binding signal worked out at 0.4123 ± 0.00366 E-score.

As for CCGTGTCC, the binding signal is 0.408 ± 0.0236 E-score.

With ACACCTAA, the binding signal stood at 0.4446 ± 0.00441 E-score.

As to ACGTGTAG, the binding signal was 0.347 ± 0.0241 E-score.

Consider GCGGTGTA, for which the binding signal was determined as 0.4849 ± 0.00132 E-score.

In the case of CCCTACAC, the binding signal was found to be 0.424 ± 0.00443 E-score.

With CCGTGTAG, the binding signal turned out to be 0.4463 ± 0.00194 E-score.

For the sequence ACCCCTAA, the binding signal stood at 0.183 ± 0.0117 E-score.

As to CGGGTCGC, the binding signal was 0.189 ± 0.0605 E-score.

AACACTGC: the binding signal amounted to 0.375 ± 0.0233 E-score.

Take ACCATGGG: the binding signal turned out to be 0.162 ± 0.0492 E-score.

Regarding CGACCTCA, the binding signal came to 0.168 ± 0.0123 E-score.

On to AACGGTGC, for which the binding signal was determined as 0.184 ± 0.0227 E-score.

On to ACACCTGG, for which the binding signal is 0.448 ± 0.00897 E-score.

Turning to CGCATTAC, the binding signal stood at 0.204 ± 0.0114 E-score.

As for CACCATGA, the binding signal turned out to be 0.289 ± 0.0156 E-score.

GCGTACCC: the binding signal is 0.237 ± 0.0376 E-score.

With CATTACTC, the binding signal came to 0.173 ± 0.0527 E-score.

Consider CACACCCG, for which the binding signal was 0.423 ± 0.0208 E-score.

Consider GGTGTTGA, for which the binding signal was 0.4626 ± 0.00453 E-score.
